This note sets out measurements from PubChem BioAssay (NCATS).

Unmarked numbers belong to inactive results. Results filed as inconclusive are left out. The source made the active and inactive calls. Unless noted, the call rests on the fitted dose curve; in most records, active means well fitted curve in the direction sought with a large enough effect; inconclusive means small, poorly fitted or top-dose-only effect, or another doubt; inactive means no such curve, though single readings can be large; an effect the other way counts as inactive or inconclusive.

For assay [1], the target named is Arylsulfatase A (Homo sapiens) (UniProt P15289). Nature of the assay: qHTS screen for enhancers of Arylsulfatase A (ASA1): LOPAC Validation Assay (AID 720538). Further: potency means the concentration at half of the fitted maximal effect. The method, boiled down: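 First, ASA-I179S fibroblasts from an MLD patient adhered for 6 hrs. Next, compounds were added for 48h. Then pNCS substrate (0.5mM final) with lysis buffer reacted 14h at room temperature before NaOH stop and fluorescence measurement.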
Sequence of Arylsulfatase A (Homo sapiens) (P15289 whole entry, looked up): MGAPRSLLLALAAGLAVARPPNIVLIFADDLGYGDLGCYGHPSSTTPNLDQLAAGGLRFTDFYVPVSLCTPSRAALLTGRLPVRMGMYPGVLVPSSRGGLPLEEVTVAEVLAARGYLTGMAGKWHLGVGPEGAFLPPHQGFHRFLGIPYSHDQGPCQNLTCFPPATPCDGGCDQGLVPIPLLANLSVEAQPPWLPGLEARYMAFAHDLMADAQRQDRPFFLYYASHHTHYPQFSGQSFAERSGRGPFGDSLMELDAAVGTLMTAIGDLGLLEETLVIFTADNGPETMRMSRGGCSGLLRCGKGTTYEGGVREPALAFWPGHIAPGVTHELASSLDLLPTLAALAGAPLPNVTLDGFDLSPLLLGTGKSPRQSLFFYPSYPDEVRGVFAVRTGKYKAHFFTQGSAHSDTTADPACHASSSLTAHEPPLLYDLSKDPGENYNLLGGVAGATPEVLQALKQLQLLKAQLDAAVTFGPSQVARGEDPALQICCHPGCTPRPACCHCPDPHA
(In general: In qHTS, concentration-response curves come from the screen itself.)

Assay [2] can be described thus: qHTS for compounds that reverse cellular toxicity of Amyloid beta (A-beta) peptide in yeast: LOPAC Validation Assay (AID 720559).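 Further: plate controls were DMSO for no effect and equimolar ferric chloride plus clioquinol rescue for full effect.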 The method, boiled down: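 Activity is expressed relative to DMSO and an equimolar ferric chloride/clioquinol mix. Compounds were pinned into medium with A-beta-expressing yeast, grown 48 hr at 30 C, then read by absorbance at 600 nm.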

Assay [3] in a line: qHTS for Activators of Parkin Expression: LOPAC Validation Assay (NLuc Reporter) (AID 720572;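 further: 0% = DMSO and 100% = positive control compound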). Put shortly:
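Neuronal cells with a Parkin promoter-driven FLuc/NLuc coincidence reporter were treated 24 h at 37 C in 7-point dose response (LOPAC). NLuc luminescence read after FLuc; signals normalized to DMSO and positive control (100%).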

Assay [4] in a line: qHTS for Activators of Parkin Expression: LOPAC Validation Assay (FLuc Reporter) (AID 720573;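 further: 0% = DMSO and 100% = positive control compounds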). The method, boiled down: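 A neuronal cell line harbouring FLuc and NLuc reporters behind the Parkin promoter was exposed to compounds for 24 h. Firefly luciferase signal, measured after 10 min with detection reagent, was scaled to DMSO and positive-control wells.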
In assay [5] the target is T1, Hexokinase-4 (Homo sapiens) + Glucokinase regulatory protein (Homo sapiens) (UniProt P35557+Q14397). Nature of the assay: qHTS assay for inhibitors of recombinant human GCK-GKRP interaction: Diaphorase-coupled assay (AID 743205). Put shortly:
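Inhibitors of the GCK–GKRP complex relieve GKRP suppression of GCK, detected through a G6PDH–diaphorase cascade reducing resazurin. Human GST-GCK and FLAG-GKRP are used at 10 nM with 5 mM glucose and 0.4 mM ATP.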

Assay [6] deals with T1, Hexokinase-4 (Homo sapiens) + Glucokinase regulatory protein (Homo sapiens). Nature of the assay: qHTS assay for inhibitors of recombinant human GCK-GKRP interaction: ADP-Glo assay (AID 743206).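 Further: plate controls were DMSO plus enzyme for no effect and no enzyme for full effect.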 The method, boiled down: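 GST-GCK and FLAG-GKRP (15 nM each in the dispensed mix, with 2 uM S6P) react with 0.4 mM ATP and 5 mM glucose (final) in Hepes pH 7.6 for 60 min at room temperature. ADP is measured by ADP-Glo luminescence.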

Assay [7] has the same target. Nature of the assay: qHTS assay for inhibitors of recombinant human GCK-GKRP interaction: HTRF assay (AID 743207).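 Further: 0% = DMSO with GCK present and -100% = DMSO wells lacking GCK.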 The method, boiled down:
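Steps: dispense GCK–GKRP complex (5 nM each, GST- and FLAG-tagged) with 2 uM S6P; pin in compounds; add XL665/Eu-cryptate-labelled antibodies; incubate 60 min at room temperature; read time-resolved FRET at 665 and 615 nm.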

The nature of assay [8]: qHTS assay for small molecule activators of the nuclear factor-kappa B (NF-kB) signaling pathway (AID 651749; active means well fitted activation curve with a large enough effect in the signal ratio; the % refers to the signal ratio; further: series mostly up to about 77 µM; % of control where 0% means no effect). Conditions: NF-kB-bla ME-180 cells, beta-lactamase FRET ratio, 16 h; stronger effect = higher value. The method, boiled down: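 Incubation lasted 16 hr at 37C in 5% CO2 after 23 nL compound addition to ME-180 NF-kB-bla cells. Activation appears as beta-lactamase-mediated FRET loss.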

Assay [9] is described as follows: qHTS assay for small molecule disruptors of the mitochondrial membrane potential - 1 hr assay (AID 651754; calls by dose curve; further: on the % scale 0 is the no-effect control and ±100 the full control effect; nearly all actives have a fitted effect of over 35% in size). The method, boiled down: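 HepG2 cells, attached overnight at 37C, were exposed to compound or DMSO vehicle for 1 hr at 37C, 5% CO2, then stained with Mito-MPS dye for 30 min. Red aggregate versus green monomer fluorescence reports membrane potential.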
Assay [10] is described as follows: qHTS assay for small molecule disruptors of the mitochondrial membrane potential - 5 hr assay (AID 651755; calls by dose curve; further: on the % scale 0 is the no-effect control and ±100 the full control effect; nearly all actives have a fitted effect of over 40% in size). Put shortly:
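HepG2 cells (2,000/well), attached overnight, exposed to compound 5 hr at 37C, then Mito-MPS dye 30 min. Fluorescence read for monomers (490/535 nm) and aggregates (540/590 nm).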

Assay [11] addresses Tumor necrosis factor (Homo sapiens) (UniProt P01375). Put plainly: qHTS assay to identify small molecules that stimulate Tumor Necrosis Factor-alpha (TNF-alpha) secretion (AID 651757; active means well fitted curve in the direction sought with a large enough effect in the signal ratio; the % refers to the signal ratio; further: 0% is about no effect). The method, boiled down: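 THP-1 cells were exposed to compounds for 17 hrs at 37 C, after which secreted TNF-alpha was measured by homogeneous HTRF (TR-FRET) using cryptate- and XL665-labeled anti-TNF-alpha antibodies, read after 3 hr at room temperature.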

Assay [12] is described as follows: qHTS assay for environmental chemicals that activate the Aryl hydrocarbon Receptor (AhR) signaling pathway (AID 651777). Further: % of control where 0% means no effect; nearly all actives have a fitted effect of over 15% in size. Conditions: 1A2-DRE human hepatoma cells, luciferase, 24 h; activation: stronger effect = higher value. Put shortly:
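Stable CYP1A2 promoter/DRE-luciferase human hepatoma line treated 24 hr; One-Glo luminescence, 30 min RT.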

The target in assay [13] is Nuclear receptor ROR-gamma (Homo sapiens) (UniProt P51449). Nature of the assay: qHTS assay for small molecule antagonists of the retinoid-related orphan receptor gamma (ROR-gamma) signaling pathway (AID 651802). Further: series mostly up to about 92 µM; on the % scale 0 is the no-effect control and ±100 the full control effect; nearly all actives have a fitted effect of over 60% in size. The method, boiled down: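 CHO cells carrying TET-inducible ROR-gamma and an ROR response element–luciferase reporter were exposed to compound, then induced with doxycycline. After 16hr at 37C, luminescence was read; lower signal indicates antagonism.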
Sequence of Nuclear receptor ROR-gamma (Homo sapiens) (P51449 whole entry, looked up): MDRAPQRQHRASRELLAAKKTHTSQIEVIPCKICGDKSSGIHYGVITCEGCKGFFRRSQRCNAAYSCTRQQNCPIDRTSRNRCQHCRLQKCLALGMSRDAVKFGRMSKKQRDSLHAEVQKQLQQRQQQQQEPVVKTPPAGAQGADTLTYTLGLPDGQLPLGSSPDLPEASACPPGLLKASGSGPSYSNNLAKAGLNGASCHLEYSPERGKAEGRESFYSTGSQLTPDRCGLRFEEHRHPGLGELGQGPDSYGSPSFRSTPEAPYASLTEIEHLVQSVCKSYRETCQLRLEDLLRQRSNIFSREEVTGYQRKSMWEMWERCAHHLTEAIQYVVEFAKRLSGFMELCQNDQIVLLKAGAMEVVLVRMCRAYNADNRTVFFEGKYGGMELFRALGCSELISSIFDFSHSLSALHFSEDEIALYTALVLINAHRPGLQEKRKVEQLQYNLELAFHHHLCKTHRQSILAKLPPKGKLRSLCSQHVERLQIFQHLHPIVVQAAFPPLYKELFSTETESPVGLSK

The nature of assay [14]: qHTS assay for small molecule agonists of the antioxidant response element (ARE) signaling pathway measured by Nrf2-dependant transcriptional activity (AID 720636; active means well fitted curve in the direction sought with a large enough effect in the repeat runs; an effect the other way counts as inactive or inconclusive;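 further: HepG2 cells with an ARE-driven luciferase reporter; % of control where 0% means no effect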). The method, boiled down: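 Reporter gene assay, HepG2 ARE-luc: 16 hr compound, 37 C, 5% CO2; read-out luciferase luminescence.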
Assay [15] is described as follows: qHTS assay for small molecule antagonists of the retinoid-related orphan receptor gamma (ROR-gamma) signaling pathway - cell viability counter screen (AID 720652; active means well fitted curve in the direction sought with a large enough effect in the repeat runs; an effect the other way counts as inactive or inconclusive;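 further: series mostly up to about 92 µM; compound exposure lasted 16 hr before ATP read; on the % scale 0 is the no-effect control and ±100 the full control effect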). Put shortly: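 Counter screen in CHO cells carrying TET-inducible ROR-gamma and an ROR response element-luciferase reporter; cells plated 5 hr, compound pinned, doxycycline added, then 16 hr at 37 C. Viability read as intracellular ATP by CellTiter-Glo luminescence.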

Assay [16] can be described thus: qHTS assay for small molecule activators of the p53 signaling pathway (AID 651743; active means well fitted activation curve with a large enough effect in the signal ratio, not every such curve was filed as active; the % refers to the signal ratio; further: series mostly up to about 92 µM; % of control where 0% means no effect). As to conditions: HCT-116 p53RE-bla, beta-lactamase FRET ratio, 16 h; activation: stronger effect = higher value. The method, boiled down: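 HCT-116 p53RE-bla, 4,000 cells/well; 5 h settle; cpd/DMSO 16 h, 37 C; LiveBLAzer B/G 2 h RT; fluorescence intensity.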
The nature of assay [17]: qHTS assay to identify small molecules that stimulate interleukin-8 (IL-8) secretion (AID 651758; active means well fitted activation curve with a large enough effect in the signal ratio; the % refers to the signal ratio; further: 0% is about no effect). The method, boiled down:
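THP-1 cells (2000/well) exposed to compound 16 h at 37 C; secreted IL-8 then detected by HTRF with cryptate- and XL665-labelled anti-IL-8 antibody pair after 1-3 h at room temperature.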

Assay [18] can be described thus: qHTS assay for small molecule agonists of the antioxidant response element (ARE) signaling pathway measured by Nrf2-dependant transcriptional activity - cell viability counter screen (AID 720653; active means well fitted curve in the direction sought with a large enough effect in the repeat runs; an effect the other way counts as inactive or inconclusive; further: on the % scale 0 is the no-effect control and ±100 the full control effect). Conditions: ARE-bla HepG2 viability, CellTiter-Glo ATP luminescence, 16 h; max response: stronger effect = lower value. Put shortly:
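ARE-bla HepG2 cells treated with compounds for 16 h at 37C; this counter screen measures viability as intracellular ATP by CellTiter-Glo luminescence after 30 min at room temperature.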

T1 sequence (P35557 whole entry, looked up): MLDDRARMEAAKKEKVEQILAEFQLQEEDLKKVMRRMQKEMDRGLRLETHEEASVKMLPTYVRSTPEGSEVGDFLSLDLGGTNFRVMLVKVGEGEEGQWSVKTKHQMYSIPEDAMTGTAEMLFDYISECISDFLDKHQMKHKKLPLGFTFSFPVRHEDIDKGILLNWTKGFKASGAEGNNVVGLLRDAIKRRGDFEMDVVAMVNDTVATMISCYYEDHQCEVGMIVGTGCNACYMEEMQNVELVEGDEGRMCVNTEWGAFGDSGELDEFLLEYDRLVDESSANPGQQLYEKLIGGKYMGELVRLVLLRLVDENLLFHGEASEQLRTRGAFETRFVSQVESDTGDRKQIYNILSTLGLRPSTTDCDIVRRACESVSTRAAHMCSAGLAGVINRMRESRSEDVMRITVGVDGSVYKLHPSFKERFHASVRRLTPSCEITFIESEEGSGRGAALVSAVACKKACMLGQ
T1 sequence (Q14397 whole entry, looked up): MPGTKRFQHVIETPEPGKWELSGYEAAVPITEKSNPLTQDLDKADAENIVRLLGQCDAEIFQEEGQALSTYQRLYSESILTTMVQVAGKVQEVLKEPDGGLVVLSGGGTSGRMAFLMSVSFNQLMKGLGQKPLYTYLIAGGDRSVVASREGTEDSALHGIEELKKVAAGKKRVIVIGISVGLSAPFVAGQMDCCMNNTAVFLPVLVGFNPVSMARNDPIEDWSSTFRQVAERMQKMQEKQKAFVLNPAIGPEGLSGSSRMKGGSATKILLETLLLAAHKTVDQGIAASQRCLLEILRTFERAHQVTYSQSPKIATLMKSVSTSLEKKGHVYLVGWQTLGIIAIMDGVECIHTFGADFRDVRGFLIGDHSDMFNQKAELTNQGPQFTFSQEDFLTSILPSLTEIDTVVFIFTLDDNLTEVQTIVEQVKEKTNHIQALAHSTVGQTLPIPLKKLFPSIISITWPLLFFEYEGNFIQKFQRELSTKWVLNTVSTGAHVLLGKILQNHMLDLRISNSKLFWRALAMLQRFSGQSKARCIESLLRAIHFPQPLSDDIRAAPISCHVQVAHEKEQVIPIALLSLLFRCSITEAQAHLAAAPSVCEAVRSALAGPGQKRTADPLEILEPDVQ
Sequence of Tumor necrosis factor (Homo sapiens) (P01375 whole entry, looked up): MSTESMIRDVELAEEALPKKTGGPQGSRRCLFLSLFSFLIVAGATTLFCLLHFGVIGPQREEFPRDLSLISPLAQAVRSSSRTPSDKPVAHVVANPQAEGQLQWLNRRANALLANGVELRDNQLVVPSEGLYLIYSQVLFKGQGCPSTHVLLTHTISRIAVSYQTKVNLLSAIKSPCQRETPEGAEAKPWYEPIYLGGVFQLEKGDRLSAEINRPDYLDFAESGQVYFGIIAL

For `COc1ccc2[nH]cc(CCN)c2c1`, the Potency entry in [1], in assay [3] and in [5] was “inactive” throughout. The compound was called inactive in assay [2], in [4], in assay [6] and in [7].
On to `CC1OC1P(=O)(O)O` (centres undefined), for which the Potency entry in assay [1] was “inactive”.
Turning to `CC(C)(C)c1o[nH]c(=O)c1CC(N)C(=O)O` (centres undefined), the Potency entry in assay [1], in [3] and in [5] was “inactive” each time. Also, the call in assay [2], in [4], in assay [6] and in assay [7] was inactive.
`COc1cc(CC(C)N)c(OC)cc1I` (centres undefined): the Potency entry in assay [1], in assay [3] and in assay [5] was “inactive” throughout. Moreover, the result in assay [2], in assay [4], in assay [6] and in assay [7] was inactive.
On to `NNC(N)=O`, for which the activation in assay [8] is -0.594%; in assay [12], 0.598%. Also, the Potency entry in assay [9], in [10], in assay [13], in assay [1], in assay [3] and in assay [14] was “inactive” each time. The Potency entry in [15] and in [5] was “inactive” each time. The compound was called inactive in assay [11], in assay [2], in [4], in assay [6] and in [7].
As for `C[CH2][Hg][S]c1ccccc1C(=O)O`, in assay [12], the activation was -11.2%.
Turning to `CCn1cnc2c(Nc3cccc(Cl)c3)nc(N[C@@H]3CCCC[C@@H]3N)nc21`, the Potency entry in [1], in assay [3] and in assay [5] was “inactive” each time. Besides, the result in assay [2], in assay [4], in assay [6] and in assay [7] was inactive.
Consider `CN(N=O)c1ccc(O)c(O)c1`, for which the Potency in [1] is 3.01 µM (active). In addition, the compound was called inactive in [2] and in [4]. Also, the Potency entry in assay [3] and in [5] was “inactive” each time.
Consider `O=CC=O`, for which the Potency result in assay [9], in [10], in [13], in assay [14] and in [15] was “inactive” each time. Moreover, the result in assay [11] was inactive. The activation in assay [12] is -1.42%.
As for `CP(=O)(O)C1=CCNCC1`, the Potency result in assay [1], in [3] and in [5] was “inactive” each time. Besides, the result in assay [2], in [4], in assay [6] and in assay [7] was inactive.
As for `CCCN(CCC)C1CCc2cccc(O)c2C1` (centres undefined), the Potency result in [1], in assay [3] and in assay [5] was “inactive” throughout. In addition, the compound was classed as inactive in assay [2], in assay [4], in assay [6] and in assay [7].
On to `CC1(C(=O)O)C2CCC(O2)C1(C)C(=O)O` (centres undefined), for which the Potency entry in [1], in [3] and in assay [5] was “inactive” each time. In addition, the outcome in assay [2], in assay [4], in assay [6] and in [7] was inactive.
On to `Clc1ccccc1Cl`, for which the activation in [8] was -0.0325%; in assay [12], -0.403%. In addition, the Potency entry in [9], in assay [10], in assay [13], in assay [14] and in [15] was “inactive” throughout. In addition, in [11], the outcome was inactive.
Take `CC(C)(O)[C@@H]1C2OC(=O)[C@@H]1[C@]1(O)C[C@H]3O[C@]34C(=O)O[C@H]2[C@]14C` (tested in a mixture with another compound): the Potency result in assay [1], in [3] and in assay [5] was “inactive” throughout. In addition, the compound was called inactive in assay [2], in [4], in assay [6] and in assay [7].
Turning to `C/C(O)=C(\C#N)C(=O)Nc1cc(Br)ccc1Br`, the Potency result in assay [1], in [3] and in [5] was “inactive” in each case. Moreover, the compound was classed as inactive in [2], in [4], in [6] and in assay [7].
Turning to `C[C@H](Cc1ccc2c(c1)OC(C(=O)O)(C(=O)O)O2)NC[C@H](O)c1cccc(Cl)c1`, the Potency result in assay [1], in assay [3] and in assay [5] was “inactive” in each case. The compound was classed as inactive in [2], in [4], in assay [6] and in assay [7].
In the case of `NC(=O)CI`, the Potency result in [1], in assay [3] and in [5] was “inactive” each time. In addition, the compound was called inactive in assay [2], in assay [4], in [6] and in assay [7].
Take `NC(=O)c1ccc(OCC(O)CN2CC=C(c3ccc(F)cc3)CC2)cc1` (centres undefined): the Potency entry in assay [1], in [3] and in assay [5] was “inactive” each time. Moreover, the outcome in [2], in [4], in [6] and in assay [7] was inactive.
In the case of `Cc1[nH]c2ccc(O)cc2c1CCN`, the Potency result in assay [1], in assay [3] and in assay [5] was “inactive” in each case. Moreover, the compound was called inactive in assay [2], in assay [4], in [6] and in assay [7].
As for `C[N+]1(C)CCOC(O)(c2ccc(-c3ccc(C4(O)C[N+](C)(C)CCO4)cc3)cc2)C1` (centres undefined), the Potency result in assay [1], in assay [3] and in assay [5] was “inactive” throughout. For the same compound, the result in assay [2], in [4], in assay [6] and in [7] was inactive.
Consider `C#CCN1CC(=O)N(COC(=O)C2C(C=C(C)C)C2(C)C)C1=O` (centres undefined), for which the activation in assay [16] is -4.17%; in [8], 1.36%; in assay [12] it was 3.63%.
For the compound `CC(C)CCON=O`, the activation in assay [16] was -3.9%; in assay [12], -0.695%. Also, the Potency entry in assay [9], in [10], in assay [17], in assay [13], in assay [14] and in assay [15] was “inactive” in each case. Moreover, the compound was called inactive in assay [11]. Moreover, the max response in [18] was 1.97%.
For `NCC(CP(=O)(O)O)c1ccc(Cl)cc1` (centres undefined), the Potency result in assay [1], in assay [3] and in [5] was “inactive” throughout. Besides, the result in assay [2], in assay [4], in assay [6] and in assay [7] was inactive.
For the compound `CC[C@H](C)[C@H]1O[C@]2(C=C[C@@H]1C)C[C@@H]1C[C@@H](C/C=C(\C)[C@@H](O[C@H]3C[C@H](OC)[C@@H](O[C@H]4C[C@H](OC)[C@@H](O)[C@H](C)O4)[C@H](C)O3)[C@@H](C)/C=C/C=C3\CO[C@@H]4[C@H](O)C(C)=C[C@@H](C(=O)O1)[C@]34O)O2`, in assay [12], the activation was -12.2%. Further, in [14], the Potency result was “inactive”.
On to `NCCc1ccc(S(=O)(=O)F)cc1`, for which the Potency result in [1], in [3] and in assay [5] was “inactive” each time. For the same compound, the outcome in assay [2], in [4], in [6] and in assay [7] was inactive.
